# Measured values taken from PubChem BioAssay.
# Values joined by “and” are separate entries in the source; they are usually repeats but may differ in a detail not shown here. Equal values may be shown once. More than one record can exist for a structure, and the calls need not agree. Active and inactive are the calls of the source.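 The calls were made as follows, unless noted: active = normalized viability below 100% at a tested concentration; inactive = the rest.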
# Tests used:
# [1] = liver-stage malaria parasite load reduction – cell-based, known kinase inhibitor set, luminescence, hepatoma host viability (AID 624392; call rule not given here;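 also: infected cells incubated roughly two days before readout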); conditions: Plasmodium liver stage in hepatoma cells, luciferase luminescence, concentration not given here; liver cell % of control: measured here: host liver cell viability; parasite % of control: stronger effect = lower value
# [2] = compounds altering HSF1 focus formation in cells – imaging, Selleck Cancer Library (AID 1347162; in the data active = plate-normalised HSF1 focus index below about 0.46); conditions: human cells, HSF1 nuclear foci imaging, at 10 µM; SSMD: measured here: HSF1 foci SSMD mean; cell count: measured here: cell number; plate-normalised HSF1 focus index: stronger effect = lower value
# [3] = drug combination growth inhibition, ovarian cancer – cell-based, oncology-focused library, rucaparib conditional, profiling panel (AID 1508598); conditions: patient-derived ovarian cancer cells, CellTiter-Glo viability, 144 h, stronger effect = lower value
# [4] = blockers of cellular phospholipid synthesis – cell-based, LOPAC library, screen 4, primary screen (AID 1347384; call rule not given here); conditions: animal cells, phospholipid biosynthesis inhibition screen; at 10 µM
# [5] = galactose survival enhancers in mitochondrial complex I cybrids – cell-based, galactose medium, ATP luminescence, primary screen (AID 1645843;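 active = z-score of at least 1.8 in each of two replicates, scored against plate mean and spread of sample wells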;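 also: positive z means more ATP and so rescue of galactose-driven cybrid death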); conditions: complex I mutant cybrid cells, 72 h, stronger effect = higher value
# [6] = at 0.000305 µM, OCI-C5x cells, with rucaparib 10 µM, 100% = cells with rucaparib alone
# [7] = at 0.000305 µM, OCI-C5x cells, without rucaparib
# [8] = at 0.000305 µM, OCI-P5x cells, with rucaparib 20 µM, 100% = cells with rucaparib alone
# [9] = at 0.000305 µM, OCI-P5x cells, without rucaparib
# [10] = at 0.00122 µM, OCI-C5x cells, with rucaparib 10 µM, 100% = cells with rucaparib alone
# [11] = at 0.00122 µM, OCI-C5x cells, without rucaparib
# [12] = at 0.00122 µM, OCI-P5x cells, with rucaparib 20 µM, 100% = cells with rucaparib alone
# [13] = at 0.00122 µM, OCI-P5x cells, without rucaparib
# [14] = at 0.00488 µM, OCI-C5x cells, with rucaparib 10 µM, 100% = cells with rucaparib alone
# [15] = at 0.00488 µM, OCI-C5x cells, without rucaparib
# [16] = at 0.00488 µM, OCI-P5x cells, with rucaparib 20 µM, 100% = cells with rucaparib alone
# [17] = at 0.00488 µM, OCI-P5x cells, without rucaparib
# [18] = at 0.0195 µM, OCI-C5x cells, with rucaparib 10 µM, 100% = cells with rucaparib alone
# [19] = at 0.0195 µM, OCI-C5x cells, without rucaparib
# [20] = at 0.0195 µM, OCI-P5x cells, with rucaparib 20 µM, 100% = cells with rucaparib alone
# [21] = at 0.0195 µM, OCI-P5x cells, without rucaparib
# [22] = at 0.0781 µM, OCI-C5x cells, with rucaparib 10 µM, 100% = cells with rucaparib alone
# [23] = at 0.0781 µM, OCI-C5x cells, without rucaparib
# [24] = at 0.0781 µM, OCI-P5x cells, with rucaparib 20 µM, 100% = cells with rucaparib alone
# [25] = at 0.0781 µM, OCI-P5x cells, without rucaparib
# [26] = at 0.313 µM, OCI-C5x cells, with rucaparib 10 µM, 100% = cells with rucaparib alone
# [27] = at 0.313 µM, OCI-C5x cells, without rucaparib
# [28] = at 0.313 µM, OCI-P5x cells, with rucaparib 20 µM, 100% = cells with rucaparib alone
# [29] = at 0.313 µM, OCI-P5x cells, without rucaparib
# [30] = at 1.25 µM, OCI-C5x cells, with rucaparib 10 µM, 100% = cells with rucaparib alone
# [31] = at 1.25 µM, OCI-C5x cells, without rucaparib
# [32] = at 1.25 µM, OCI-P5x cells, with rucaparib 20 µM, 100% = cells with rucaparib alone
# [33] = at 1.25 µM, OCI-P5x cells, without rucaparib
# [34] = at 5 µM, OCI-C5x cells, with rucaparib 10 µM, 100% = cells with rucaparib alone
# [35] = at 5 µM, OCI-C5x cells, without rucaparib
# [36] = at 5 µM, OCI-P5x cells, with rucaparib 20 µM, 100% = cells with rucaparib alone
# [37] = at 5 µM, OCI-P5x cells, without rucaparib
structure (smiles),measurement,setting,value
O=C(Nc1cccc(Cl)c1)Nc1ncc(CCNc2ncnc3ccsc23)s1,liver cell % of control,[1],68.4% and 82.5% and 102%
same,parasite % of control,[1],0.394% (inactive) and 0.318% (inactive) and 0.473% (active)
same,SSMD,[2],1.43
same,cell count,[2],7300
same,plate-normalised HSF1 focus index,[2],1.08 (inactive)
same,viability,[3]; [6],108% (inactive)
same,viability,[3]; [7],107% (inactive)
same,viability,[3]; [8],122% (inactive)
same,viability,[3]; [9],122% (inactive)
same,viability,[3]; [10],98.1% (active)
same,viability,[3]; [11],97.4% (active)
same,viability,[3]; [12],115% (inactive)
same,viability,[3]; [13],94.7% (active)
same,viability,[3]; [14],95.1% (active)
same,viability,[3]; [15],96.5% (active)
same,viability,[3]; [16],112% (inactive)
same,viability,[3]; [17],91.7% (active)
same,viability,[3]; [18],112% (inactive)
same,viability,[3]; [19],109% (inactive)
same,viability,[3]; [20],99.4% (active)
same,viability,[3]; [21],85.1% (active)
same,viability,[3]; [22],91.8% (active)
same,viability,[3]; [23],109% (inactive)
same,viability,[3]; [24],99.1% (active)
same,viability,[3]; [25],85.1% (active)
same,viability,[3]; [26],91.9% (active)
same,viability,[3]; [27],103% (inactive)
same,viability,[3]; [28],96.5% (active)
same,viability,[3]; [29],81.4% (active)
same,viability,[3]; [30],94.3% (active)
same,viability,[3]; [31],108% (inactive)
same,viability,[3]; [32],97.9% (active)
same,viability,[3]; [33],88.4% (active)
same,viability,[3]; [34],170% (inactive)
same,viability,[3]; [35],150% (inactive)
same,viability,[3]; [36],51.5% (active)
same,viability,[3]; [37],61.4% (active)
CCC(CC)CC1(C(=O)Nc2ccccc2SC(=O)C(C)C)CCCCC1,SSMD,[2],1.84
same,cell count,[2],6890
same,plate-normalised HSF1 focus index,[2],1.09 (inactive)
same,viability,[3]; [6],115% (inactive)
same,viability,[3]; [7],112% (inactive)
same,viability,[3]; [8],92.5% (active)
same,viability,[3]; [9],91.2% (active)
same,viability,[3]; [10],109% (inactive)
same,viability,[3]; [11],105% (inactive)
same,viability,[3]; [12],97.3% (active)
same,viability,[3]; [13],96% (active)
same,viability,[3]; [14],111% (inactive)
same,viability,[3]; [15],114% (inactive)
same,viability,[3]; [16],101% (inactive)
same,viability,[3]; [17],99.6% (active)
same,viability,[3]; [18],127% (inactive)
same,viability,[3]; [19],110% (inactive)
same,viability,[3]; [20],104% (inactive)
same,viability,[3]; [21],108% (inactive)
same,viability,[3]; [22],110% (inactive)
same,viability,[3]; [23],115% (inactive)
same,viability,[3]; [24],104% (inactive)
same,viability,[3]; [25],103% (inactive)
same,viability,[3]; [26],99.9% (active)
same,viability,[3]; [27],121% (inactive)
same,viability,[3]; [28],107% (inactive)
same,viability,[3]; [29],103% (inactive)
same,viability,[3]; [30],113% (inactive)
same,viability,[3]; [31],126% (inactive)
same,viability,[3]; [32],107% (inactive)
same,viability,[3]; [33],102% (inactive)
same,viability,[3]; [34],110% (inactive)
same,viability,[3]; [35],120% (inactive)
same,viability,[3]; [36],103% (inactive)
same,viability,[3]; [37],108% (inactive)
O=C(Nc1ccc2c(c1)CCN(Cc1ncn[nH]1)C2)c1ccccc1-c1ccc(C(F)(F)F)cc1,outcome,[4],inactive
same,z-score,[5],0.755 (inactive)
